{"source": "PubChem BioAssay AID485317", "about": "(Broad Institute, 2010)", "note": "Screen size: about 290,000 compounds; about 11,000 (3.8%) were called active.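 How the source made its calls: active means mean replicate inhibition above about 79%, with every replicate also reaching it (limit read from the data); inconclusive means only one of the two criteria met; inactive means mean below limit and not every replicate reaching it.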 The list comes from a sample in which actives are over-represented; it also holds similar structures and randomly drawn compounds.", "data": [{"molecular_target": "FAD-linked sulfhydryl oxidase ALR (Homo sapiens) (UniProt P55789)", "sequence (P55789 whole entry, looked up)": "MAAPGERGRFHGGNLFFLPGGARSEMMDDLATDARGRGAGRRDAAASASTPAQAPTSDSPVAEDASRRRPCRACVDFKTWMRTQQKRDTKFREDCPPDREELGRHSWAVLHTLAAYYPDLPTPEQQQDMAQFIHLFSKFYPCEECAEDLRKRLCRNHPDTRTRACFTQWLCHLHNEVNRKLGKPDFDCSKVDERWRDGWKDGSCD", "experiment": "ALR-catalysed DTT oxidation blockers – biochemical, H2O2 detection, HRP-luminol luminescence, single point, primary screen (AID 485317)", "conditions": "purified ALR, active compounds read high, concentration not given here", "values": [{"smiles": "Cc1csc(NC(=O)C2=COCCO2)n1", "inhibition": "1.03% (inactive)"}, {"smiles": "Cn1c(Cn2nnc3ccccc32)nnc1SCC(=O)c1ccccc1F", "inhibition": "25.7% (inactive)"}, {"smiles": "O=C(NCC(c1ccco1)N1CCc2ccccc21)c1cccc(F)c1", "note": "(stereo not given)", "inhibition": "95.5% (active)"}, {"smiles": "COc1ccc(/C=N/Nc2cc(N3CCOCC3)nc(C)n2)c(OC)c1", "inhibition": "32.1% (inactive)"}, {"smiles": "Cc1occc1C(=O)Nc1cccc(S(=O)(=O)N2CCOCC2)c1", "inhibition": "-1.99% (inactive)"}, {"smiles": "CC(C)n1ncc2c(C(=O)NCc3ccccc3CN(C)C)cc(C3CC3)nc21", "inhibition": "-20.5% (inactive)"}, {"smiles": "O=C(COC(=O)c1ncc(Cl)c(Cl)c1Cl)NNC(=O)c1ccccc1", "inhibition": "8.83% (inactive)"}, {"smiles": "COc1ccc(NC(=O)CN(C)C(=O)Cc2coc3cc(C)c(C)cc23)cc1", "inhibition": "0.212% (inactive)"}, {"smiles": "Cc1ccc(-n2[nH]c(C)c(/C=N/N3C(=O)c4cccc5cccc(c45)C3=O)c2=O)cc1", "inhibition": "-15.1% (inactive)"}, {"smiles": "O=C1CCCC(O)=C1N=Nc1ccc2ncsc2c1", "inhibition": "97.4% (active)"}, {"smiles": "CC1CC(=O)Nc2ccccc2N1C(=O)COc1ccc2cc(Br)ccc2c1", "note": "(stereo not given)", "inhibition": "12.2% (inactive)"}, {"smiles": "O=C(/C=C\\c1cn(-c2ccccc2)nc1-c1cccs1)N1CCOCC1", "inhibition": "-5.03% (inactive)"}, {"smiles": "Cc1ccc(-c2csc(-c3cc(C)on3)n2)cc1", "inhibition": "-0.833% (inactive)"}, {"smiles": "O=C(COC(=O)c1ccc(O)cc1O)c1ccc2c(c1)OCCO2", "inhibition": "9.5% (inactive)"}, {"smiles": "Cc1cnc(NC(=O)c2ccc(Cl)nc2)s1", "inhibition": "-5.29% (inactive)"}, {"smiles": "O=C(/C=C/c1ccccc1)Oc1coc(CSc2ncccn2)cc1=O", "inhibition": "97.4% (active)"}, {"smiles": "CC(C)(C)OC(=O)N[C@H](C(=O)OC(C)(C)C)c1ccc(Br)cc1", "inhibition": "-0.888% (inactive)"}, {"smiles": "O=S(=O)(Nc1ncnc2sccc12)c1cccc(F)c1", "inhibition": "8.21% (inactive)"}, {"smiles": "CCc1noc(C)c1C(=O)NNC(=O)c1ccc(F)cc1", "inhibition": "0.314% (inactive)"}, {"smiles": "COc1ccc(NC(=O)N(C)C[C@H]2Oc3ccc(NC(=O)C4CC4)cc3C(=O)N([C@H](C)CO)C[C@@H]2C)cc1", "inhibition": "-0.429% (inactive)"}, {"smiles": "Cc1cc(C)cc(N)c1", "inhibition": "8.46% (inactive)"}, {"smiles": "CCOc1ccccc1OCC(=O)Nc1ccccc1C(=O)NC1CC1", "inhibition": "20.6% (inactive)"}, {"smiles": "CCn1c(=S)[nH]c2cc(S(=O)(=O)N3CCOCC3)ccc21", "inhibition": "67.1% (inactive)"}, {"smiles": "COc1cccc(N(CC(=O)N2CCc3ccccc3C2)S(C)(=O)=O)c1", "inhibition": "-14.9% (inactive)"}, {"smiles": "O=C(CCNC(=O)c1ccccc1)NN=Cc1ccc(Br)o1", "inhibition": "-2.22% (inactive)"}, {"smiles": "COC(=O)c1c(NC(=O)c2cccs2)sc2c1CCCC2", "inhibition": "-1.37% (inactive)"}, {"smiles": "O=C1NC[C@@H](c2ccccc2)OC(=O)[C@H](Cc2ccc(F)cc2)CC/C=C/C[C@H]1CC(=O)N(CCO)Cc1ccccc1", "inhibition": "-7.53% (inactive)"}, {"smiles": "COc1cc(OC)cc(-c2c(-c3cccs3)c3cc(-c4ccc(OC)nc4)ccc3n2C)c1", "inhibition": "-18.1% (inactive)"}, {"smiles": "O=C(Nc1cccc([N+](=O)[O-])c1)Nn1cnnc1", "inhibition": "-12.6% (inactive)"}, {"smiles": "CCOc1cc(/C=N/NC(=O)c2cc(-c3ccccc3)nc3ccccc23)ccc1O", "inhibition": "12.6% (inactive)"}, {"smiles": "COc1cc(C(=S)N2CCOCC2)ccc1O", "inhibition": "-6.46% (inactive)"}, {"smiles": "Cc1ccc(S(=O)(=O)N(C)c2ccc(OCC(=O)OCC(=O)N(CC#N)c3ccccc3)cc2)cc1", "inhibition": "-18.6% (inactive)"}, {"smiles": "CC1(c2ccccc2)NC(=O)N(CC(=O)Nc2cc(Cl)ccc2N2CCOCC2)C1=O", "note": "(stereo not given)", "inhibition": "13.2% (inactive)"}, {"smiles": "COc1ccccc1C(=O)COC(=O)CSCC(=O)Nc1cc(C)on1", "inhibition": "1.76% (inactive)"}, {"smiles": "CCCCn1c(-c2cccc(C)c2)nc2cc3[nH]c(=O)c(C(C)C)nc3cc21", "inhibition": "-32.5% (inactive)"}, {"smiles": "CC(C)CN(C(=O)COC(=O)c1ccc(Cl)c(N)c1)c1c(N)n(Cc2ccccc2)c(=O)[nH]c1=O", "inhibition": "-4.01% (inactive)"}, {"smiles": "COC(=O)c1ccc(CSc2ccc(S(=O)(=O)N3CCCCC3)cn2)cc1", "inhibition": "98.5% (active)"}, {"smiles": "CC(=O)Nc1ccc(NC(=O)COC(=O)C2CCC(C(C)(C)C)CC2)cc1", "note": "(stereo not given)", "inhibition": "-2.92% (inactive)"}, {"smiles": "COc1ccc(-c2cc(-c3ccc(N)cc3)nc(N)c2C#N)cc1OC", "inhibition": "98.9% (active)"}, {"smiles": "c1ccc2c(CCN3CCNC[C@H]3Cc3cccc4ccccc34)cccc2c1", "inhibition": "-14.6% (inactive)"}, {"smiles": "COc1ccccc1N1CCN(/N=C/c2ccc(O)cc2O)CC1", "inhibition": "1.54% (inactive)"}, {"smiles": "CC(OC(=O)CN1C(=O)c2ccccc2C1=O)C(=O)c1ccccc1", "note": "(stereo not given)", "inhibition": "4.65% (inactive)"}, {"smiles": "Cc1ccc(NC(=O)CSc2sc3c(O)cc(=O)[nH]c3c2C#N)cc1C", "inhibition": "98.4% (active)"}, {"smiles": "Cc1cc(=O)[nH]c(N/N=C/c2c(C)nn(-c3ccccc3Cl)c2Cl)n1", "inhibition": "24.5% (inactive)"}, {"smiles": "CC(=O)NC12CC3CC(C1)CC(C(=O)N1CCN(C(=O)c4ccco4)CC1)(C3)C2", "inhibition": "-2.95% (inactive)"}, {"smiles": "C=CCN(CC=C)CCOc1ccccc1[N+](=O)[O-]", "inhibition": "-15.8% (inactive)"}, {"smiles": "COc1ccc(NC(=O)CSc2nncc(=O)n2N)cc1OC", "inhibition": "87% (active)"}, {"smiles": "C=CCn1c(Cn2nnc3ccccc32)nnc1SCC(=O)N/N=C/c1cc(Br)cc(OC)c1O", "inhibition": "98.4% (active)"}, {"smiles": "O=C(c1c(Cl)cccc1Cl)N1CCN(c2cccc3[nH]ccc23)CC1", "inhibition": "98.9% (active)"}, {"smiles": "CCCCCCCNC(=O)C1(CC2CC(c3cccc(Br)c3)=NO2)CCN(C(=O)c2cc(OCC)c(OCC)c(OCC)c2)CC1", "note": "(stereo not given)", "inhibition": "-9.32% (inactive)"}]}]}
